Laboratory results published in PubChem BioAssay.
Activity calls are given as the source filed them. Unless noted, the rule behind the calls is not given here.

Columns and labels:
[1] = tested on: Wnt5a (protein binding on small-molecule microarray); assay: Wnt5a binders on small-molecule microarray, primary screen, biophysical, 635/667 nm fluorescence (AID 1142); conditions: 635 nm fluorescence, higher = more signal;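 note: fluorescence read at 667 nm with signal to noise per printed feature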
[2] = cell viability in Huh7 cells, primary screen, cytotoxicity control for HCV replication inhibitor project, CellTiter-Glo luminescence, basal, 48 h (AID 1143); conditions: Huh7 HCV replicon, higher = more signal, called active from +8 up or from −8 down;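 note: Huh7 hepatoma cells carrying a hepatitis C replication reporter with no stimulus; test concentration not given here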
[3] = P. aeruginosa biofilm formation inhibitors, primary screen, PAO1 strain, BacTiter-Glo luminescence, LB-PBS (AID 1144); conditions: 12 h, higher = more signal
[4] = CREB reporter modulators without forskolin, primary screen, cell-based, PC12, CRE-LacZ reporter, unstimulated (AID 1145); conditions: no forskolin, luminescence, 4.5 h, higher = more signal, called active from +8 up or from −8 down
[5] = CREB reporter modulators under forskolin, primary screen, cell-based, PC12, CRE-LacZ reporter, forskolin-stimulated (AID 1146); conditions: luminescence, 4.5 h, higher = more signal, called active from +8 up or from −8 down;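 note: PC12 cells with 6xCRE LacZ reporter stimulated by forskolin 10 µM; beta-galactosidase reporter signal reflecting CREB driven transcription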
[6] = target: Streptavidin (Streptomyces avidinii) (UniProt P22629); assay: streptavidin binders on small-molecule microarray, primary screen, artefact control for SMM compound annotation, biophysical, 635/667 nm fluorescence (AID 1147); conditions: streptavidin binding, higher = more signal;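 note: signal reflects streptavidin binding to arrayed compounds as a control protein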
Chain of Streptavidin (Streptomyces avidinii) (P22629 whole entry, looked up): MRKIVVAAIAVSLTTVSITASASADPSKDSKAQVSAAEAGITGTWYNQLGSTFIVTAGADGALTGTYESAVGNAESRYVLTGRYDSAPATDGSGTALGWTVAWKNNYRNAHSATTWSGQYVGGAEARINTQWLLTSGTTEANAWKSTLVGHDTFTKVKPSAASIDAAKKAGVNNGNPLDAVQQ

[7] = small-molecule binders of probe aInhba, primary screen, biochemical, small-molecule microarray, 635/667 nm fluorescence (AID 1148); conditions: higher = more signal;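 note: score merges 667nm spot fluorescence with signal-to-noise for antibody binding to printed compounds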
Torsin-1A (Homo sapiens) [8] = target: Torsin-1A (Homo sapiens) (UniProt O14656); assay: torsin A binders from cell lysate, primary screen, small-molecule microarray, wild-type, 635/667 nm (AID 1149); conditions: COS7 hTOR1A-WT lysate, 635 nm fluorescence, higher = more signal
Chain of Torsin-1A (Homo sapiens) (O14656 whole entry, looked up): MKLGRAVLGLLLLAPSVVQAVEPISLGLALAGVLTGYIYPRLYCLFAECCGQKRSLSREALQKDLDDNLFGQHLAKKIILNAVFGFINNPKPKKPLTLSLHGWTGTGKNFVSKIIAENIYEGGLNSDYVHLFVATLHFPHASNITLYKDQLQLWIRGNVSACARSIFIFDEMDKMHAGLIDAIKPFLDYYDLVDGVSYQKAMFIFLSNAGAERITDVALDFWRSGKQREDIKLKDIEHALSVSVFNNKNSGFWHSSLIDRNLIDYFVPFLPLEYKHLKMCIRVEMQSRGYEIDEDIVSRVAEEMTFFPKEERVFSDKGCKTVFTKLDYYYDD

Torsin-1A (Homo sapiens) [9] = target: Torsin-1A (Homo sapiens) (UniProt O14656); assay: small-molecule binders of mutant TOR1A in lysate, primary screen, cell lysate, small-molecule microarray, COS7 lysate, 635/667 nm fluorescence (AID 1150); conditions: COS7 hTOR1A mutant lysate, 635 nm fluorescence, higher = more signal;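 note: score pools 667 nm emission and signal to noise measuring lysate protein binding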
[10] = tested on: Sonic hedgehog protein (Shh); assay: small-molecule binders of Shh protein, primary screen, biochemical, small-molecule microarray, 635/667 nm fluorescence (AID 1151); conditions: small-molecule microarray binding, 635 nm fluorescence; higher = more signal;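 note: Shh protein binding to compounds spotted on small-molecule microarray slides; score combines spot fluorescence intensity with signal-to-noise across triplicate slides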

Row | SMILES | composite z-score [1] | z-score [2] | z-score [3] | z-score [4] | z-score [5] | composite z-score [6] | composite z-score [7] | composite z-score (Torsin-1A (Homo sapiens) [8]) | composite z-score (Torsin-1A (Homo sapiens) [9]) | composite z-score [10]
1 | CC(C)=CCCC(C)=CCON=C1C[C@@H](O)[C@@H](O)[C@@H]2[C@@H]3C(=O)N(Cc4ccccc4)C(=O)[C@@H]3CC[C@H]12 | -0.0617 | -3.4 (inactive) | -0.302 (inactive) | -0.293 (inactive) | -0.96 (inactive) | 0.0609 | -0.0736 | 0.23 | 0.0793 | 0.993
2 | COC(=O)CC=C[C@@H](C)[C@@H](C=NO[C@@H]1O[C@H](COC(C)=O)[C@@H](OC(C)=O)[C@H](OC(C)=O)[C@H]1OC(C)=O)OC | 0.359 | 0.36 (inactive) | -0.743 (inactive) | 0.834 (inactive) | 0.0774 (inactive) | -0.769 | -0.165 | 0.698 | 0.32 | 0.0568
3 | CCOC(=O)[C@H](CC(C)C)NC(=O)CCC1CC(OC(=O)NCCc2ccc(F)cc2)CC2(CCCC(COC(=O)NCCc3ccc(Cl)cc3)O2)O1 (stereo not given in full) | 0.555 | -1.54 (inactive) | -0.204 (inactive) | 1.75 (inactive) | 0.214 (inactive) | 0.645 | -0.125 | 0.601 | 0.385 | 1.62
4 | CC(CCN1CCCCc2nc(C)c(C)cc21)=NO[C@H](C)c1cn([C@H](CO)Cc2ccccc2)nn1 | 0.101 | -1.11 (inactive) | 0.0152 (inactive) | 2.24 (inactive) | 0.743 (inactive) | 0.0378 | -0.256 | 2.04 | 0.164 | 1.32
5 | C=CC[C@@H]1C=C[C@H](ON=C(C)CCC(=O)OC[C@H]2O[C@H](C#Cc3ccccc3)C=C[C@@H]2Oc2ccc(C)cc2)[C@@H](CO)O1 | 0.0897 | -0.273 (inactive) | 0.0915 (inactive) | -0.306 (inactive) | 0.435 (inactive) | 0.635 | -0.0375 | 0.569 | 0.185 | 0.795
6 | COC(=O)CC=C[C@@H](C)[C@@H](C=NOC(C)CN1CCCc2nc(C)c(C)cc21)OC (stereo not given in full) | 0.17 | 0.431 (inactive) | 0.764 (inactive) | -0.64 (inactive) | 0.632 (inactive) | 1.21 | 0.098 | 0.254 | 0.0852 | 0.655
7 | CCOC(=O)[C@H](CC(C)C)NC(=O)CCC1CC(OC(=O)NCc2cccc3ccccc23)CC2(CCCC(COC(=O)NCCCN3CCCC3=O)O2)O1 (stereo not given in full) | -0.144 | -0.961 (inactive) | -0.908 (inactive) | -0.437 (inactive) | 0.501 (inactive) | 0.286 | -0.128 | 0.316 | 0.299 | 0.956
8 | CC(C)=NOC[C@@H](C)[C@H](OCc1ccccc1)C(C)C | -0.437 | 0.563 (inactive) | -0.181 (inactive) | 1.17 (inactive) | 0.112 (inactive) | 0.0253 | -0.128 | -0.522 | -0.31 | -0.448
9 | CCOC(=O)NN=C1C[C@@H](O)[C@@H](O)[C@@H]2[C@@H]3C(=O)N(c4cccc(Oc5ccccc5)c4)C(=O)[C@@H]3CC[C@@H]12 | 0.0449 | -1.49 (inactive) | 0.362 (inactive) | -0.201 (inactive) | -0.252 (inactive) | -0.343 | -0.178 | 0.986 | 0.139 | -0.438
10 | CCOC(=O)[C@H](CC(C)C)NC(=O)CCC1CC(OC(=O)NCCc2ccc(F)cc2)CC2(CCCC(COC(=O)NCC(c3ccccc3)c3ccccc3)O2)O1 (stereo not given in full) | 0.228 | -0.361 (inactive) | -0.427 (inactive) | -0.438 (inactive) | -0.292 (inactive) | 1.22 | 0.0111 | -0.106 | 0.241 | 0.721
11 | Cn1c(=O)n2n(c1=O)[C@H]1[C@H](O)[C@@H]3O[C@@H]3C(=O)[C@H]1CC2 | 0.0242 | 0.0801 (inactive) | 0.0513 (inactive) | -1.29 (inactive) | -0.69 (inactive) | 0.924 | -0.041 | 0.961 | 0.198 | 0.537
12 | CO[C@H]1COC(=O)CC=C[C@@H](C)[C@H](NS(=O)(=O)c2ccc(C)cc2)COC(=O)CCC[C@@H]1C | 0.118 | -0.279 (inactive) | -0.365 (inactive) | -1.13 (inactive) | -0.198 (inactive) | 0.439 | -0.239 | 0.815 | 0.819 | 0.417
13 | O=C1CCCC=C1C(O)CCOC(c1ccccc1)(c1ccccc1)c1ccccc1 (stereo not given) | -0.263 | -1.32 (inactive) | 1.33 (inactive) | -0.344 (inactive) | 1.57 (inactive) | -0.328 | -0.128 | -0.981 | -0.0854 | 0.489
14 | C[C@H]1Cc2c(COc3ccccc3)nc3c(c2CO1)CN(CCOc1ccccc1)CC3 | 0.0543 | -0.491 (inactive) | -1.96 (inactive) | 3.54 (inactive) | -0.632 (inactive) | 0.426 | -0.157 | 0.53 | 0.217 | 1.21
15 | O=C1C=C[C@@H](O)[C@@H]2[C@@H]3C(=O)N(c4ccc(F)cc4F)C(=O)[C@@H]3CC[C@@H]12 | 0.15 | -1.18 (inactive) | 0.0333 (inactive) | 0.332 (inactive) | 0.41 (inactive) | 0.275 | -0.123 | 1.15 | 0.629 | 0.93
16 | CC(C)=CCCC(C)=CCON=C1C[C@@H](O)[C@@H](O)[C@@H]2[C@@H]3C(=O)N(C(C)(C)C)C(=O)[C@@H]3CC[C@H]12 | 0.158 | 0.232 (inactive) | -0.625 (inactive) | 0.7 (inactive) | 0.871 (inactive) | 0.0957 | 0.0442 | 0.366 | 0.987 | 0.435
17 | C[n+]1ccc(-c2ccc(CO)cc2)cc1 | -0.0113 | 0.0559 (inactive) | 0.466 (inactive) | 0.919 (inactive) | 0.723 (inactive) | 2.72 | -0.0209 | 0.565 | 1.67 | 2.14
18 | CCOC(=O)NN=C1C[C@@H](O)[C@@H](O)[C@@H]2[C@@H]3C(=O)N(C(C)(C)C)C(=O)[C@@H]3CC[C@H]12 | 0.138 | -0.0395 (inactive) | 0.655 (inactive) | -0.295 (inactive) | 0.269 (inactive) | 0.344 | 0.0427 | 0.446 | 0.307 | 0.187
19 | C[C@@H]1NC(=O)[C@@H](C)COC(=O)[C@H](C)NC(=O)[C@@H](C)COC1=O | 0.192 | -3.21 (inactive) | -0.906 (inactive) | 0.427 (inactive) | -0.105 (inactive) | -0.335 | -0.0791 | 0.179 | -0.231 | 0.234
20 | COc1ccc(O[C@H]2C=C[C@@H](c3ccccc3)O[C@@H]2CON=C(C)CCC(=O)OC[C@H]2O[C@H](c3ccccc3)C=C[C@@H]2Oc2ccc(OC)cc2)cc1 | -0.874 | -0.461 (inactive) | 0.107 (inactive) | -0.887 (inactive) | 0.593 (inactive) | 0.204 | -0.0136 | -2.42 | -1.43 | 2.02
21 | C[C@H]1COC(=O)[C@@H]2CCCN2C(=O)[C@@H](C)COC(=O)[C@H](Cc2ccccc2)NC1=O | 0.0398 | 0.257 (inactive) | -0.0355 (inactive) | -0.468 (inactive) | 0.574 (inactive) | 0.0706 | -0.045 | 0.146 | 0.0507 | 0.515
22 | CCOC(=O)[C@H](CC(C)C)NC(=O)CCC1CC(OC(=O)NCCc2ccc(F)cc2)CC2(CCCC(COC(=O)NCC3CCCCC3)O2)O1 (stereo not given in full) | 0.0548 | 0.791 (inactive) | 0.239 (inactive) | 0.381 (inactive) | 0.868 (inactive) | 1.42 | -0.148 | -0.0001 | 0.915 | 0.648
23 | COC(=O)CC=C[C@@H](C)[C@@H](C=NO[C@@H](C)c1cn([C@H](CO)Cc2ccccc2)nn1)OC | -0.251 | -0.323 (inactive) | -0.54 (inactive) | 0.597 (inactive) | 0.0826 (inactive) | 0.303 | -0.128 | 0.652 | 0.278 | 0.469
24 | C[C@H](ON=C1[C@H]2CCn3c(=O)n(-c4ccccc4)c(=O)n3[C@H]2[C@H](O)[C@@H]2O[C@H]12)c1cn([C@H](CO)Cc2ccccc2)nn1 | 0.087 | 1.92 (inactive) | 0.285 (inactive) | -0.324 (inactive) | 0.578 (inactive) | 1.19 | -0.154 | 0.421 | 0.295 | 0.248
